# Bioassay records (PubChem)
# Sampled rows, rich in hits. Any-hit rate of the full collection: about 5.6%.
# Six1-Eya2 blk: inhibitors of human Six1/Eya2 interaction | Q15475+O00167 | AlphaScreen GST-Six1/His-Eya2 binding, biochemical; active compounds read low | activity change, % (concentration not given with the values) | 0.56% of 360,000 active | AID 651725; in the data active = activity change below about -65%; inconclusive = mostly about -30% to -63%
# Target sequence (O00167 whole entry, looked up): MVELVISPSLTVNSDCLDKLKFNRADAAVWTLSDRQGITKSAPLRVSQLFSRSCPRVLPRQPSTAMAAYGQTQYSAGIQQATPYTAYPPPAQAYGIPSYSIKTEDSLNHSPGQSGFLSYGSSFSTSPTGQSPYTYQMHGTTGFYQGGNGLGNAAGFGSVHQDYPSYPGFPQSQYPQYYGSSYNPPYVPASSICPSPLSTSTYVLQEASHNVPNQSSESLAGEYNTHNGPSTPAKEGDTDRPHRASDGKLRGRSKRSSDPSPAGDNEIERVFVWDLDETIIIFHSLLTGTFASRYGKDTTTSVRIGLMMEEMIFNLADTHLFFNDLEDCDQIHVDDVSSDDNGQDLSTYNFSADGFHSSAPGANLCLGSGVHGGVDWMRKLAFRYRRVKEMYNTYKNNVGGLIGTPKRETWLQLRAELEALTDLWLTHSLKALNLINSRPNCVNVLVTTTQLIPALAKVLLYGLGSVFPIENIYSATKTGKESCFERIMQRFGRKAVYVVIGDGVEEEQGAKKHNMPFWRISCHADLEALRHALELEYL
# Target sequence (Q15475 whole entry, looked up): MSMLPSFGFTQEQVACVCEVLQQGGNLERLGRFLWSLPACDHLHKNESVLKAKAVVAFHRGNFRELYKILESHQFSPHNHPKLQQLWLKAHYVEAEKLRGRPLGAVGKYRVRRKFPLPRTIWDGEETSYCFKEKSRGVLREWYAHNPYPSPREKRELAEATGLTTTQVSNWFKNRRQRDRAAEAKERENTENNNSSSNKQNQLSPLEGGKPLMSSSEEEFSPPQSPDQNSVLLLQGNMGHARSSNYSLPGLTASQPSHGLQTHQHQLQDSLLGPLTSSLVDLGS
#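 AlphaScreen with GST-Six1 and His-Eya2 (5X mix: 250 nM and 500 nM), glutathione donor and nickel acceptor beads; buffer 50 mM Tris pH 8.0, 300 mM NaCl, 1 mM TCEP; 1 h at 37 C in the dark.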
# PKM2 act: increases activity of human pyruvate kinase M2; P14618; purified PKM2, Kinase-Glo ATP luminescence, activation; response scale: 0% is enzyme alone, no compound; Potency, µM (titrated, usually from 57.5 µM), for the others: top-dose activation, usual class: activators; 0.34% of 260,000 active; AID 1631; note: potency is the fitted concentration of half-maximal effect; nearly all actives have a fitted effect of over 55% in size
#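 Purified hPK-M2 (>95% pure) converted ADP (0.1 mM final) to ATP with 0.5 mM PEP in 50 mM imidazole pH7.2, KCl, MgCl2, Tween 20, BSA; 1 h at room temperature. ATP detected by Kinase-Glo luminescence.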
# RORgamma inh: ROR gamma (mouse) transcription inhibition | Drosophila S2 Gal4-RORgamma UAS-luciferase reporter, 20 h | 5.4% of 310,000 active | Potency, µM (titrated, usually from 53.6 µM), without a hit: at the top dose activity change, negative = inhibition, usual class: inhibitors | AID 2551 | P51450; note: potency is the fitted concentration of half-maximal effect; nearly all actives have a fitted effect of over 60% in size
#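 ROR gamma transcriptional activity was tracked as Gal4-UAS luciferase output in stably transfected Drosophila Schneider cells, with compound added 1 hr before 700 uM copper sulfate induction and a 20 hr ambient-temperature incubation.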
# CtBP-E1A blk: CtBP/E1A binding inhibition; AlphaScreen GST-E1A/His-CtBP binding, 1536-well; active compounds read low; activity change, % (no concentration beside the values); 0.49% of 340,000 active; in the data active = activity change below about -65%; inconclusive = mostly about -30% to -63%
#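 GST-E1A and His-tagged CtBP (125 nM each as 5X stock) were preincubated with pin-transferred compound for 2 h at 37 °C in the dark, then glutathione donor and nickel acceptor beads were added for 1 h before AlphaScreen reading.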
# Gal4-VP16 FLuc: Gal4-VP16 reporter inhibition counter-screen; Potency, µM (series often up to 53.6 µM), inactives show top-dose activity, negative = inhibition, most hits filed as inhibitors; Drosophila S2 Gal4-VP16 UAS-luciferase, luminescence, 20 h; AID 2546; 3.5% of 310,000 active;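 note: Gal4-VP16 expression switched on by copper sulfate through the metallothionein promoter; potency is the fitted concentration of half-maximal effect; nearly all actives have a fitted effect of over 50% in size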
# * = called active by the depositor; ? = inconclusive; nt = not tested or not shown; [ ] = dose if it differs, or a comment. Unless noted, calls come from the whole dose curve; as a rule, active = well fitted curve in the direction sought with a large enough effect; inconclusive = small, poorly fitted or top-dose-only effect, or another doubt; inactive = no such curve, though single readings can be large; an effect the other way counts as inactive or inconclusive. % is set by controls: 0 for no effect and ±100 for the full control effect.
SMILES,Six1-Eya2 blk,PKM2 act,RORgamma inh,CtBP-E1A blk,Gal4-VP16 FLuc
OCCCCNCc1ccc(OCc2ccc(Cl)cc2Cl)cc1,6,-15%,?,13,-15%
O=C(NCC1CCCO1)Nc1cccc(Cl)c1 (stereo not drawn),3,-2%,42%,4,16%
CCN(CC)c1ccc(C=NCCc2ccc(S(N)(=O)=O)cc2)cc1,9,3%,-12%,nt,-16%
CCSc1nnc(NC(=O)CCNC(=O)c2ccccc2Cl)s1,0,nt,nt,-11,nt
COc1cccc(NC(=S)N2CCN(C(c3ccccc3)c3ccccc3)CC2)c1,-6,-1%,4.5µM*,0,8.9µM*
COc1ccc(N2CCN(C3CCCN(S(=O)(=O)c4ccc(C)cc4C)C3)CC2)cc1 (stereo not drawn),?,nt,22%,-66*,-14%
O=C(CC(=O)N/N=C/c1ccccc1O)NCc1cccnc1,-90*,-15%,?,-2,?
CC(C)N(CCn1c(SCC(=O)Nc2cccnc2Cl)nc2ccccc2c1=O)C(C)C,-14,nt,nt,0,nt
CSc1ccc(/C=C/c2ccc3cccc(O)c3n2)cc1,0,-48%,4.5µM*,8,?
COc1cccc(NC(=S)N(CCc2c(C)[nH]c3ccccc23)Cc2cccs2)c1,-20,0%,?,-15,?
O[C@@H]1CCN2Cc3ccccc3N=C12,nt,nt,-2%,nt,-7%
Cc1nnc(SCC(=O)Nc2nnc(-c3ccccc3)o2)s1,-27,nt,nt,5,nt
COC(=O)c1ccc(C(=O)OC)c(NC(=S)N2CC(C)CC(C)C2)c1 (stereo not drawn),11,0%,11µM*,4,14%
CCOc1ccc(/C=N/NC(=S)NC2CC3CCC2C3)cc1 (stereo not drawn),-26,4%,5µM*,-13,?
CCOc1ccc2nc(N3C(=O)/C(=C/c4ccc(Cl)cc4)NC3=S)sc2c1,-14,3%,1.1µM*,-10,1.6µM*
COc1ccc(CNC(=O)C2=CCN(S(=O)(=O)c3ccc(C)cc3)CC2)cc1,-2,14µM*,5%,-2,4%
Cc1nn(Cc2ccccc2Cl)c2sc(C(=O)Nc3nccs3)cc12,2,2%,10µM*,7,?
CCCCCCCCSc1nnc(/N=C/N(C)C)s1,-1,-1%,13%,-12,2%
O=C(c1ccccc1)N1N=C(c2ccccc2)CC1(O)C(F)(F)F (stereo not drawn),4,nt,-24%,nt,-18%
COc1ccc(NC(=O)CSc2n[nH]c(N)n2)c([N+](=O)[O-])c1,2,14µM*,6%,-1,-13%
CC(=O)c1sc(Nc2nc3cc4c(cc3s2)OCO4)nc1C,-3,1%,5µM*,12,-13%
CC(C)CCNC(=O)Cc1ccc(Nc2nc(=S)[nH]c3ccccc23)cc1,-86*,3%,-5%,19,0%
COc1ccc([C@@H]2CC(=O)c3c(O)cc(O[C@@H]4O[C@H](CO)[C@@H](O)[C@H](O)[C@H]4O[C@@H]4O[C@@H](C)[C@H](O)[C@@H](O)[C@H]4O)cc3O2)cc1,nt,nt,3%,nt,1%
NC(=S)N/N=C1\CC(n2nnn(-c3cccc(Cl)c3)c2=S)C2COC1O2 (stereo not drawn),-1,6%,4µM*,-3,?
Oc1ccc(Nc2ccc3ccccc3c2)cc1,?,nt,nt,-4,nt
SMILES,Six1-Eya2 blk,PKM2 act,RORgamma inh,CtBP-E1A blk,Gal4-VP16 FLuc
CN1/C(=C\C(=O)C(F)F)C(C)(C)c2ccccc21,10,-4%,22%,17,0%
NC(=O)C(=O)N/N=C/c1cccc(C(F)(F)F)c1,6,-1%,-22%,4,-2%
CN(C)c1ccc(/C=N/N=C2/NC(=O)/C(=C/c3ccc([N+](=O)[O-])cc3)S2)cc1,-10,-7%,2.8µM*,-16,?
CC1CCCCN1S(=O)(=O)c1ccc(C(=O)Nc2nnc(-c3ccccn3)o2)cc1 (stereo not drawn),-7,6%,2µM*,-2,5µM*
O=C(CN1C(=O)CCC1=O)Nc1nc(-c2ccccn2)cs1,-88*,3%,-18%,?,-14%
COc1ccc(Br)cc1CN1CCC(N2CCCC2)CC1,3,0%[11.5 µM],16%,11,-11%
CCc1cc2c(N3CCN(C(=O)c4ccco4)CC3)ncnc2s1,-12,0%,?,0,-7%
CC(C)C[C@@H](CNC(=O)OC(C)(C)C)NC(=O)c1nc[nH]c1C(=O)N[C@@H](CC(C)C)C(=O)CNC[C@H](CC(C)C)NC(=O)c1nc[nH]c1C(=O)N[C@@H](Cc1c[nH]c2ccccc12)C(=O)OC(C)(C)C,-8,nt,nt,-1,nt
COc1ccc(C)cc1NC(=S)N1CCN(c2ncccn2)CC1,3,1%,-22%,4,-8%
